Inconclusive results are not listed. Calls of active or inactive are those of the source. Calls come from the whole dose curve; as a rule, active = well fitted curve in either direction with a large enough effect; inconclusive = small, poorly fitted or top-dose-only effect; inactive = no such curve, though single readings can be large or run the other way.
Molecular target: Lysosomal alpha-glucosidase (Homo sapiens) (UniProt P10253)
Experiment: Confirmation of Inhibitors and Activators of Human alpha-Glucosidase From Spleen Homogenate;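 for Potency: fluorescence of 4-methylumbelliferone released from a fluorogenic glucopyranoside substrate at pH 5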; for activity change, both directions: 0% is about no effect
Settings: alpha-glucosidase enzyme activity; series mostly up to 60.5 µM; activity change, both directions: at the top concentration
Summary of the method: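 Compounds titrated against spleen-homogenate alpha-glucosidase, pH 5.0, 1 mM 4-MU-glucoside substrate, 37 C for 40 min. Fluorescence after pH 10 stop, normalised to no-enzyme and enzyme controls; Hill-equation AC50.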
Potency is the fitted concentration of half-maximal effect.

Activity change, both directions, inactive:
CC1CC(C)CN(CC(=O)N2c3ccccc3CCc3ccccc32)C1 (stereo not drawn) -1.9%
N#Cc1c(-c2ccccc2)nc(SCc2nc(N)nc(N3CCCCC3)n2)[nH]c1=O 5.5%
Cc1ccccc1S(=O)(=O)N1CCOCC1 -0.0363%
COc1ccc(CCn2c(N)cc(=O)[nH]c2=S)cc1OC -3.28% [at 31.5 µM]
O=S(=O)(c1ccc(Br)cc1)N1CCOCC1 1.29%
O=S(=O)(c1ccc(Cl)cc1)N1CCOCC1 3.29%
O=C(Nc1cc(S(=O)(=O)N2CCOCC2)ccc1N1CCCC1)c1cc(=O)[nH]c2ccccc12 -13% [at 31.5 µM]
CC(=O)Nc1cccc2c1C(=O)NC2=O -1.43% [at 31.5 µM]
Cn1c(=O)c2c(nc(NCc3ccc4c(c3)OCO4)n2Cc2ccc(F)cc2)n(C)c1=O -1.05%
O=C(O)c1cc2c(ccc3ccccc32)o1 -0.045% [at 31.5 µM]
CCCC1(C)Nc2ccccc2-c2nc3ccccc3n21 (stereo not drawn) 19.2% [at 31.5 µM]
CC(C)NCC(O)COc1cccc2[nH]ccc12 (stereo not drawn) 1.09%
Cc1[nH]nc2c1C(c1ccc(OC(=O)c3ccco3)cc1)C(C#N)=C(N)O2 (stereo not drawn) 1.59%
O=C(COc1ccc2ccccc2c1)N1CCN(C(=O)c2ccco2)CC1 1.13% [at 31.5 µM]

Potency, active:
O=C1Cc2cc(S(=O)(=O)N3CCN(c4ccc([N+](=O)[O-])cc4)CC3)ccc2N1 3.66 µM [inhibitor]
CCCN1CNc2c(c(=O)[nH]c(=S)n2CCc2cccc(OC)c2)C1 15.8 µM
CCCN1CNc2c(c(=O)[nH]c(=S)n2CCc2c(Cl)cccc2Cl)C1 35.5 µM
N#C/C(=C\c1c(N2CCCCC2)nc2ccccn2c1=O)C(=O)NC1CCS(=O)(=O)C1 (stereo not drawn) 14.1 µM

Source: PubChem BioAssay AID2113 (National Center for Advancing Translational Sciences (NCATS), 2009)
